# Bioassay records deposited in PubChem BioAssay by several laboratories.
# PLAP act – activates human placental alkaline phosphatase | AID 696 | purified PLAP enzyme, luminescent substrate read-out; stronger effect = higher value | activation fold at 20 µM | actives 1.2% (n = 96,000); in the data active = activation fold above about 2
# Target sequence (P05187 whole entry, looked up): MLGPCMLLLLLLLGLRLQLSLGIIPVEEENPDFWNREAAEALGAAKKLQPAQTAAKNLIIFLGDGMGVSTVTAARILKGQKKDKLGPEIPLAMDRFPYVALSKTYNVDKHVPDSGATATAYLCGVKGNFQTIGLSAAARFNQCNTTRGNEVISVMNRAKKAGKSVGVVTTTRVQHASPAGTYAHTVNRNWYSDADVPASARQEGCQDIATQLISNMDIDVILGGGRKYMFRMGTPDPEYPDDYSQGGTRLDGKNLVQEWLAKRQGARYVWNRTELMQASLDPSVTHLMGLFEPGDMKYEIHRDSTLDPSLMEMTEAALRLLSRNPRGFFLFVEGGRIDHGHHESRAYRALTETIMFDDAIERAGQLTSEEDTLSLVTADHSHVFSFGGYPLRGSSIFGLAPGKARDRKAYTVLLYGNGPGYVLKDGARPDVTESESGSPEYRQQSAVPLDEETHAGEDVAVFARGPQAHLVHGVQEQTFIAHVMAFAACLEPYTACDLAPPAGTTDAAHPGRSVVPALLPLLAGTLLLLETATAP
# D1 allo mod – allosterically modulates the human D1 dopamine receptor; actives 5.9% (n = 58,000); B-score at 10 µM; HEK293 D1, CRE-luciferase, dopamine EC30 potentiation; actives deviate in either direction; P21728;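 active = luminescence count or its row- and column-corrected plate score outside the 99.7% band of the plate's sample wells, on either side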
# TNAP act DEA – human TNAP activation, intermediate phosphate acceptor; P05186; purified TNAP, CDP-star luminescence, 100 mM DEA, 30 min; stronger effect = higher value; scale: 0 levamisole-inhibited, 1 vehicle-only enzyme; activation factor at 20 µM; 64,000 tested, under 10 active; AID 813;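 active = activation factor of at least 2 at 20 µM, relative to controls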
# DAT uptake mod – modulates human dopamine transporter uptake under cocaine. Q01959. LLC-PK1 hDAT cells, [14C]-dopamine uptake with cocaine IC80; actives deviate in either direction. B-score at 10 µM. actives 1.3% (n = 110,000). AID 449768;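 active = Z score or B-score, a plate-position-corrected score, falls beyond the plate's 99.7% confidence bounds, in either direction; inactive = both scores lie inside the 99.7% bounds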;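 also: scored against the spread of the other compound wells on the same plate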
# Candida biofilm – kills Candida albicans biofilms. C. albicans biofilm + clotrimazole, Alamar Blue. inhibition, % at 6 µM. actives 0.14% (n = 85,000). AID 834;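 active = inhibition above 20%; inactive = inhibition below 20%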;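 also: preformed 24 hr biofilms exposed to compound for 48 hr; 0% = biofilm without compound and 100% = blank killed by clotrimazole plus chlorhexidine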
# HePTP inhibitor – inhibitors of human HePTP phosphatase; P35236; recombinant HePTP phosphatase activity, OD absorbance; inhibition, % at 20 µM; actives 0.64% (n = 110,000); in the data active = inhibition above about 50%;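 also: plate controls were vehicle for no effect and reference inhibitor for full effect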
# D1 PAM confirm – D1 receptor (human) allosteric modulation, confirmed; shares compounds with D1 allo mod; HEK293 D1 CRE-luciferase, dopamine EC30 potentiation; stronger effect = higher value; luminescence at 10 µM; actives 88% (n = 2,200); AID 642;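 active = luminescence in either of two replicates above the same-plate mean plus 3 SD of the low-dose dopamine control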
# D1 ag no DA – secondary test of D1 modulators: activity without dopamine | shares compounds with D1 allo mod | HEK293 D1 CRE-luciferase, luminescence, no dopamine; stronger effect = higher value | luminescence at 10 µM | actives 0.8% (n = 1,900) | AID 646; in the data active = luminescence above about 3900
# Isoprot counter – isoproterenol response counter-screen activity for D1 modulators | shares compounds with D1 allo mod | HEK293 D1 CRE-luciferase, isoproterenol EC30 counter-screen; stronger effect = higher value | luminescence at 10 µM | actives 63% (n = 2,200) | AID 647;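 active = luminescence in either replicate above plate mean of wells with a partly effective reference agonist dose plus 3 SD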;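 also: isoproterenol raises cAMP through native beta-adrenoceptor Gs so signal bypasses D1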
# Starred values were filed as active, the others as inactive; x = no result given. This excerpt belongs to a sample that is enriched for hits.
SMILES,PLAP act,D1 allo mod,TNAP act DEA,DAT uptake mod,Candida biofilm,HePTP inhibitor,D1 PAM confirm,D1 ag no DA,Isoprot counter
Cc1nn2c(-c3ccncc3)nnc2c2ccccc12,1,2.71*,0.9,-0.415,x,8.6,6068*,1544,2916*
COc1nc(C)ccc1-c1noc(-c2ccncc2)n1,x,6.73*,0.9,-0.709,6.6,10.3,7856*,1580,3348
c1csc(-c2nc3nc4ccccc4nc3n2Cc2ccc3c(c2)OCO3)c1,1.5,8.92*,0.9,1.37,4.6,4.9,10488*,1716,3304*
CC(C)(C)c1cc(C(C#N)C#N)c(C(C)(C)C)c(O)c1O,x,x,x,x,x,-10.4,x,x,x
O=C(Nc1nnc(-c2ccc(F)cc2)s1)c1ccc(Cl)cc1Cl,x,x,x,x,x,5.8,x,x,x
CCOc1ccc2[nH]c(=O)c(C(c3nnnn3C3CCCCC3)N3CCN(CC)CC3)cc2c1 (stereo not drawn),1.5,-0.0139,0.9,0.399,6.9,9.0,x,x,x
COc1ccc(C(=O)Nc2ccncc2)cc1OC,1,13.4*,0.9,0.0421,4.1,2.5,20440*,x,3884*
N#Cc1c(N)nc2c(c1-c1cccnc1)CCCCC2,0.9,2.13,0.9,1.08,6.5,4.3,x,x,x
CCOC(=O)N1CCC(NC(=O)Cn2nc(Cc3ccncc3)c3ccccc3c2=O)CC1,1.5,4.27*,0.9,1.5,-1.8,11.3,6112,1664,3988
CCOc1ncccc1C(=O)NCC1COc2ccccc2O1 (stereo not drawn),1.8,12.6*,0.9,-0.594,-0.8,8.2,17888*,x,4208*
CCOC(=O)c1oc2cc(O)ccc2c(=O)c1-c1csc(C)n1,0.9,-0.96,0.9,0.406,5.2,6.8,x,x,x
CC(=O)NC(C)C12CC3CC(CC(C3)C1)C2 (stereo not drawn),x,x,x,x,x,5.9,x,x,x
O=C(NCCN1CCOCC1)C(c1ccccc1)c1ccccc1,x,x,x,x,x,8.9,x,x,x
O=C1NC(=S)S/C1=C/c1ccc(-c2ccccc2)o1,x,x,x,x,x,9.4,x,x,x
C=CCn1c(=O)c2ccccc2n2c(SCC(=O)c3ccccc3)nnc12,1.4,0.483,0.9,0.0135,-2.7,3.6,x,x,x
CC1CCN(c2nnc(N)s2)CC1,x,2.78*,0.9,-0.472,6.2,-2.1,4832,944,1516
CN(CCc1ccccn1)C(=O)Nc1ccc(F)cc1,1,0.026,1,-0.399,6.9,3.8,x,x,x
Cc1ncsc1CCSc1nc2ccccc2c(=O)n1C,1,5.26*,x,0.611,x,x,10832*,x,3184*
Cn1cnnc1SCC(=O)N1N=C2/C(=C/c3ccco3)CCCC2C1c1ccco1 (stereo not drawn),1.3,x,x,0.0402,1.0,x,x,x,x
CCCCCn1c(NCc2ccco2)nc2ccccc21,0.9,6.3*,0.9,0.888,11.7,3.1,12176*,1460,3280
CCOC(=O)c1cn(-c2ccccc2)nc1-c1ccncc1,1,12.6*,1,0.7,-0.5,7.7,20136*,1728,5740*
COc1ccc(C2/C(=C(\O)c3ccc([N+](=O)[O-])cc3)C(=O)C(=O)N2CCCCCC(=O)O)cc1OC (stereo not drawn),x,x,x,x,x,13.1,x,x,x
C(=N\C(/N=C/c1ccco1)c1ccco1)/c1ccco1,1.1,8.78*,1,-0.957,9.7,8.8,17580*,1572,3032
Cc1cccc(Cn2c(=O)n(Cc3ccco3)c(=O)c3ccccc32)c1,0.9,11.8*,0.9,0.788,1.6,-5.2,22552*,1708,4036*
OCCNc1ncnc2c1c(-c1ccccc1)c(-c1ccccc1)n2Cc1ccco1,2*,5.8*,0.8,0.442,x,x,8384*,1284,2856
SMILES,PLAP act,D1 allo mod,TNAP act DEA,DAT uptake mod,Candida biofilm,HePTP inhibitor,D1 PAM confirm,D1 ag no DA,Isoprot counter
c1ccc(Oc2nc(NCc3ccco3)nc(NCc3ccco3)n2)cc1,1.2,5.17*,1,-1.68,5.9,5.6,11736*,1696,3528*
COc1cccc(-c2csc3nnc(SCC(=O)c4ccc(NC(C)=O)cc4)n23)c1,1,2.98*,0.9,-1.06,2.5,25.5,9644*,1744,3552*
O=S(=O)(NCc1ccc2c(c1)OCO2)c1cnc[nH]1,1.5,0.0169,0.8,-1.2,1.0,-3.4,x,x,x
COc1ccc(CN(C2CCCC2)S(=O)(=O)c2ccc(-n3cnnn3)c(OC)c2)cc1OC,1.5,6.15*,0.9,-0.463,x,-0.2,9100*,1536,3488*
CN(C)S(=O)(=O)c1cccc(C(=O)Nc2cc(Cl)ccc2O)c1,1.3,0.106,0.9,0.325,-1.0,4.9,x,x,x
CN(C)c1ccc(NC(=O)c2cc(-c3ccccc3Cl)nc3ccccc23)cc1,x,x,x,x,x,1.5,x,x,x
COc1ccc(NC(=O)/C(=C/c2cccs2)NC(=O)c2ccc(C(C)(C)C)cc2)cc1,x,x,x,x,x,0.9,x,x,x
CSC(N)=NC(=NS(=O)(=O)c1ccccc1)c1ccccc1,x,x,x,x,x,6.9,x,x,x
CC1CCCC(NC(=O)COC(=O)c2ccc3ccccc3n2)C1C (stereo not drawn),1,x,x,-0.306,6.6,x,x,x,x
COc1ccc(C(NC(=O)Cc2ccccc2)c2c(OC(C)=O)ccc3ccccc23)cc1OC (stereo not drawn),x,x,x,x,x,-17.9,x,x,x
CCOc1ccc(CCNS(=O)(=O)c2cnc[nH]2)cc1OCC,1.1,25*,0.8,-0.582,2.7,9.3,24048*,x,3928*
N#Cc1nc(-c2cccs2)oc1NCc1ccco1,1,9.22*,0.9,0.218,2.7,-4.7,14284*,x,4016*
Cc1cc(Nc2ccc(F)c(Cl)c2)n2ncnc2n1,0.8,4.32*,0.9,-0.336,8.0,5.5,8188*,1652,3716*
O=C(O)c1cn(-c2ccccc2)nc1-c1cccnc1,1,0.168,0.9,0.412,13.6,-0.3,x,x,x
C=CCN1C(=O)c2oc3ccccc3c(=O)c2C1c1ccc(O)c(OC)c1 (stereo not drawn),0.9,8.12*,0.9,x,13.2,-0.3,10008*,x,3668
